PubChem BioAssay (NCI)
The panel holds about 83,000 compounds, 20% with a hit somewhere; the sample as a whole holds those more often.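 Results are percent growth after 48 hours of single-concentration exposure. 100 means growth as in untreated cells, lower positive values show inhibition; negative values down to -100 show cell death.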 Values without a mark were called inactive. The source made the active and inactive calls. Rule for the calls: active = growth percent below 10; inactive = the rest.

What was measured:
Assay in all cases: NCI-60 one-dose screen, 48 h (100 = growth as untreated, 0 = no growth, -100 = all killed)
Conditions in all cases: 10 µM unless noted
SR leukemia = test system: SR leukemia
RPMI-8226 leukemia = test system: RPMI-8226 leukemia
OVCAR-8 ovarian = test system: OVCAR-8 ovarian
OVCAR-5 ovarian = test system: OVCAR-5 ovarian
OVCAR-4 ovarian = test system: OVCAR-4 ovarian
SK-OV-3 ovarian = test system: SK-OV-3 ovarian
IGROV1 ovarian = test system: IGROV1 ovarian
OVCAR-3 ovarian = test system: OVCAR-3 ovarian
HS 578T breast = test system: HS 578T breast
NCI/ADR-RES ovarian = test system: NCI/ADR-RES ovarian
T-47D breast = test system: T-47D breast
BT-549 breast = test system: BT-549 breast
MDA-MB-435 melanoma = test system: MDA-MB-435 melanoma
SW-620 colon = test system: SW-620 colon
MCF7 breast = test system: MCF7 breast
HCT-116 colon = test system: HCT-116 colon
HCC-2998 colon = test system: HCC-2998 colon
KM12 colon = test system: KM12 colon

| Compound | growth (SR leukemia) | growth (RPMI-8226 leukemia) | growth (OVCAR-8 ovarian) | growth (OVCAR-5 ovarian) | growth (OVCAR-4 ovarian) | growth (SK-OV-3 ovarian) | growth (IGROV1 ovarian) | growth (OVCAR-3 ovarian) | growth (HS 578T breast) | growth (NCI/ADR-RES ovarian) | growth (T-47D breast) | growth (BT-549 breast) | growth (MDA-MB-435 melanoma) | growth (SW-620 colon) | growth (MCF7 breast) | growth (HCT-116 colon) | growth (HCC-2998 colon) | growth (KM12 colon) |
| --- | --- | --- | --- | --- | --- | --- | --- | --- | --- | --- | --- | --- | --- | --- | --- | --- | --- | --- |
| COc1cc(/C=C2\SC(N3CCCCC3)=NC2=O)ccc1OCCCCCCOc1ccc(/C=C2\SC(N3CCCCC3)=NC2=O)cc1OC | 0.724% (active) | -5.76% (active) | 8.07% (active) | 40.6% | 21% | 41.9% | 19.5% | -82.9% (active) | 7.66% (active) | 0.636% (active) | 21.9% | -36.6% (active) | -48% (active) | -24.7% (active) | 16.6% | -64.3% (active) | -76.5% (active) | -72.1% (active) |
| COc1cccc(CCN2C(=O)CCC3=C2CCC3=O)c1 | 102% | 98.1% | 108% | 104% | 104% | 102% | 103% | 114% | 130% | 104% | 102% | 101% | 107% | 119% | 103% | 97.7% | 104% |  |
| COc1cnc2c(c1)C(=O)c1c-2n(CCCN2CCC(O)CC2)c(=O)c2cc(F)ccc12 | 0.0108% (active) | -26.2% (active) | -6.45% (active) | -8.07% (active) | -0.215% (active) | -31.6% (active) | 1.69% (active) | -8.34% (active) | 27.7% | 0.114% (active) | -4.28% (active) | 0.525% (active) | 8.13% (active) | 6.58% (active) | 0.145% (active) | -71.7% (active) | 13.5% | -6.17% (active) |
| OC(c1ccccc1)C(NCc1ccccc1)c1ccccc1 (stereo not given) | 103% | 84.3% | 109% | 88.6% | 94.3% | 101% | 96.7% | 111% | 107% | 85.1% | 91.7% | 98.7% | 78.9% | 92.9% | 97.1% | 66.1% | 105% | 102% |
| C#C[C@]1(O)CCC2C3CCc4cc(O)ccc4C3CC[C@@]21C (stereo not given in full) | 8.3% (active) | 28.4% | 47.5% | 78.1% | 66.8% | 43% | 55.2% | 16.1% | 4.63% (active) | 13.5% | 50.3% | 36.8% | -5.44% (active) | 21.2% | 34.1% | 19% | 61% | 21.9% |
| CCSc1nc(-c2ccco2)n2nc(-c3ccco3)cc2n1 | 93% | 52.8% | 97.1% | 110% | 65.9% | 101% | 82.9% | 105% | 96.2% | 95.3% | 22.9% | 107% | 111% | 95.5% | 22.6% | 93.4% | 83.7% |  |
| O=C(Nc1ccccc1)P(=O)(O)c1ccccc1 | 98% | 111% | 92.4% | 92.9% | 105% | 113% | 121% | 104% | 107% | 99.4% | 113% | 110% | 111% | 101% | 96.8% | 98.1% | 97.3% | 99.8% |
| CCCCCN(CCCCC)CCCNc1c2c(nc3ccc(Cl)cc13)CCCC2 | 0.527% (active) | 4.62% (active) | 37.5% | 41.2% | 17.6% | 66.6% | 17.5% | 58.1% | 71.6% | 48.9% | 38.1% | 36.2% | 66.4% | 33.5% | 35.5% | 5.37% (active) | 16.3% | 55.5% |
| C[C@H]1O[C@@H](O[C@H]2[C@@H](O)C[C@H](O[C@H]3[C@@H](O)C[C@H](O[C@H]4CC[C@]5(C)C6CC[C@]7(C)[C@@H](C8=CC(=O)OC8)CC[C@]7(O)C6CC[C@@H]5C4)O[C@@H]3C)O[C@@H]2C)C[C@H](O)[C@@H]1O (stereo not given in full) | -32.7% (active) | -18.8% (active) | -79.1% (active) | -100% (active) | -51.4% (active) | -92.5% (active) | -38.8% (active) | -100% (active) | -1.73% (active) | -79.2% (active) | -44.5% (active) | -92.5% (active) | -100% (active) | -100% (active) | -41.2% (active) | -96.7% (active) | -90.8% (active) | -100% (active) |
